# From PubChem BioAssay
# miR122 inh – inhibitors of miR-122 in Huh7 cells; hit rate 0.3% among 340,000; AID 602342; Huh7 miR-122 Renilla luciferase sensor, 48 h; neutral wells = 0, positive control = 100; activation (reporter increase), % at 12.5 µM;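 active = mean replicate activation score at least 90 and every replicate individually at or above 90; inconclusive = only one of the two criteria met; inactive = neither criterion met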;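 also: higher luciferase means less miR-122 activity so hits act as miR-122 inhibitors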
# AF4-AF9 inh – blocks AF4 peptide binding to human AF9 | AlphaScreen, biotin-AF4 peptide binding to FLAG-AF9 | inhibition, % at 10 µM | hit rate 0.47% among 350,000;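 active = every replicate reaching a set inhibition limit, whatever the replicate mean, cut at about 25% in these data; inconclusive = mean inhibition reaches that limit but some replicates miss it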
# Casp6 inh – caspase-6 (human) enzyme inhibition; AID 686996; purified caspase-6, Z-VEID-R110 cleavage fluorescence; inhibition, % at 12.5 µM; hit rate 0.53% among 350,000;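 active = mean inhibition across replicates at least about 35%, with every replicate also reaching that limit, limit read from the data; inconclusive = only one of the two criteria met; inactive = neither criterion met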
# RAD52 inh – blocks human RAD52 DNA annealing; inhibition, % at 18.7 µM; recombinant RAD52 DNA annealing, FRET fluorescence; hit rate 0.46% among 360,000; AID 651710;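 active = every replicate showing at least 50% inhibition; inconclusive = mean inhibition at least 50% but not in every replicate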
# NSD2 inh – inhibitors of human histone methyltransferase NSD2; hit rate 0.54% among 310,000; NSD2 peptide methylation, AlphaScreen, 120 min; O96028; inhibition, % at 12.5 µM; in the data active = inhibition above about 50%
# Target sequence (O96028 whole entry, looked up): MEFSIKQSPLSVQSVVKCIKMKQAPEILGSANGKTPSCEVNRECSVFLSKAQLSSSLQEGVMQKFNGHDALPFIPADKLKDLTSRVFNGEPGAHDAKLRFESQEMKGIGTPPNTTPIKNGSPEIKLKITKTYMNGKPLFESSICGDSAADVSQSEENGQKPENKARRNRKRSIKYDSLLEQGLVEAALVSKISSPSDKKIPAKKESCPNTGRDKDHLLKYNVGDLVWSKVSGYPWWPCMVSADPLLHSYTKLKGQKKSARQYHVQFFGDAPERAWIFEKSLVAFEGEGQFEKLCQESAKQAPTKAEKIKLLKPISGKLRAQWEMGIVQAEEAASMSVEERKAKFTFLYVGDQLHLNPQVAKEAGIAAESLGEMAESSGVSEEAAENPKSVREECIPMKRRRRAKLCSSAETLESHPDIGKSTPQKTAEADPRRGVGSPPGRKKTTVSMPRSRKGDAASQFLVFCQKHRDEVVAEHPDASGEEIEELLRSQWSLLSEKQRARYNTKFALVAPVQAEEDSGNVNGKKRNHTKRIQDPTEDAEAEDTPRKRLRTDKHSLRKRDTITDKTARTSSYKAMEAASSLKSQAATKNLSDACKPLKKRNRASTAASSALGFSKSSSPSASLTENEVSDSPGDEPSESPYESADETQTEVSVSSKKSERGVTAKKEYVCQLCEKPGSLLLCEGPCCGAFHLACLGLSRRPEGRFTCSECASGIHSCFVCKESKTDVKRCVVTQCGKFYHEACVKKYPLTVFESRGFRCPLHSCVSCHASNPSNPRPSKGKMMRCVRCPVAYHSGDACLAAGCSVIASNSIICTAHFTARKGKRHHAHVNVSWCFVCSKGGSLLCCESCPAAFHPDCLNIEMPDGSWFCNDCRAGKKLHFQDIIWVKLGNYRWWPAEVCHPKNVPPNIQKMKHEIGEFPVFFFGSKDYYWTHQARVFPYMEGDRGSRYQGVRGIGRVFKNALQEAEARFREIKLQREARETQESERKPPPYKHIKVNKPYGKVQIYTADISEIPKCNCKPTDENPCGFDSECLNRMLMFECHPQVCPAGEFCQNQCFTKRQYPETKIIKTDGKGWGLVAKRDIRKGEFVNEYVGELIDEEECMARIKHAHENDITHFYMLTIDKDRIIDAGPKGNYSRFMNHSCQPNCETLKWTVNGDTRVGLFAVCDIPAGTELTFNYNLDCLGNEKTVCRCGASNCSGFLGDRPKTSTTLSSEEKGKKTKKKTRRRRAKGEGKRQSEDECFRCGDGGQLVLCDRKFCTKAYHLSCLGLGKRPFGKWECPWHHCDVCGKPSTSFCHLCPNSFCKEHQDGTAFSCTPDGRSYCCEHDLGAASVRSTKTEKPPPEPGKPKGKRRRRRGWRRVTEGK
# Numbers stand for hits; - = inactive; ? = inconclusive; . = no result given; ! = not active in a repeat. Most compounds without a hit are left out; they make up all but 1.5% or so of the library.
SMILES,miR122 inh,AF4-AF9 inh,Casp6 inh,RAD52 inh,NSD2 inh
O=C(C[C@H]1C[C@H]2c3cc(NC(=O)c4ccc5c(c4)OCO5)ccc3O[C@H]2[C@@H](CO)O1)NCc1ccccn1,-,-,-,-,.
Clc1cccc(-c2nn3c(Cn4cnc5ccccc54)nnc3s2)c1,-,-,57,-,-
OC[C@@H]1[C@@H](c2ccc(-c3ccc(F)cc3)cc2)[C@@H]2CN(Cc3ccccn3)CCCCN12,-,-,-,-,.
CC(=O)N(C)C[C@@H]1Oc2cc(C#CCN(C)C)ccc2S(=O)(=O)N([C@@H](C)CO)C[C@H]1C,-,-,-,-,.
Cc1ccc(S(=O)(=O)Nc2ccc3c(c2)C(=O)N(C)[C@H]2CC[C@@H](CC(=O)O)O[C@H]2CO3)cc1,-,-,-,-,.
CC(C)C[C@@H]1NC(=O)[C@H]2C[C@@H](C(=O)NCCCCCN)[C@@H](c3cccc(OCCO)c3)N2C1=O,.,-,-,-,.
CCOC(=O)C1CCN(Cc2cn[nH]c2-c2ccccc2)CC1,-,.,.,.,126
C/C(=N\NC(=O)c1cc(O)cc(O)c1)c1ccc(NC(=O)Cc2ccccc2)cc1,-,-,71.3,-,.
CCC(=O)Nc1ccc2c(c1)OC[C@H](C)N(C(=O)CN(C)C)C[C@H](C)[C@@H](OC)CN(C)C2=O,-,-,-,-,.
O=C(O)c1ccccc1C(=O)N1CCN(c2cccc(Cl)c2)CC1,-,.,.,.,-
Cc1ccc(-c2ccc([C@@H]3[C@@H](CO)N4CCCCN(S(=O)(=O)c5cccc(C)c5)C[C@H]34)cc2)cc1,-,-,-,52.7,.
Cc1c(C#N)c(N)nc2c3c(sc12)NC(=O)CC3c1ccccc1 (configuration not stated),-,.,.,.,65
CO[C@@H]1CN(C)C(=O)c2ccc(NC(=O)Nc3cc(Cl)cc(Cl)c3)cc2OC[C@H](C)NC[C@@H]1C,.,-,-,58,.
c1ccc(CCNc2ccccn2)nc1,.,-,-,-,-
C[C@@H]1CN([C@@H](C)CO)C(=O)Cc2cc(NC(=O)Nc3ccc(F)cc3)ccc2O[C@@H]1CN(C)Cc1ccc(Oc2ccccc2)cc1,-,-,-,-,.
COc1cc(NC(=O)c2c(Cl)cnn2C)c(OC)cc1Cl,.,-,-,-,-
O=C(NC(=S)Nc1ccc(S(=O)(=O)N2CCCCC2)cc1)c1cccs1,.,-,-,-,-
COC(=O)c1ccc(N2NC(=O)/C(=C/c3ccc(-c4ccc(Cl)c(C(=O)O)c4)o3)C2=O)cc1,.,-,58,-,-
COC(=O)c1sccc1NC(=O)Nc1ccc(F)cc1,.,-,-,-,-
COCCNc1c2c(nc3ccccc13)CCC2,-,-,-,-,-
CN(C)c1ccc(NC(=O)Nc2nc(C(N)C3CCCCC3)cs2)cc1 (configuration not stated),-,57,-,-,-
S=c1[nH]nc2ccccn12,-,-,-,-,.
COc1cccc(NC(=O)N(C)C[C@@H]2Oc3cc(C#CC4(O)CCCC4)ccc3S(=O)(=O)N([C@@H](C)CO)C[C@@H]2C)c1,-,-,-,-,.
Cc1cccc(C)c1OCc1nc2ccccc2[nH]1,.,-,42.8,-,-
C[C@@H]1CN([C@@H](C)CO)C(=O)c2cc(NC(=O)CCC(F)(F)F)ccc2O[C@@H](C)CCCCO[C@H]1CN(C)Cc1ccncc1,-,-,-,-,.
SMILES,miR122 inh,AF4-AF9 inh,Casp6 inh,RAD52 inh,NSD2 inh
COc1ccccc1CNc1nc(NCc2ccc(C(C)C)cc2)c2sccc2n1,-,-,-,-,-
CCOc1cc2c(cc1OC)C(c1cccc([N+](=O)[O-])c1)NCC2 (configuration not stated),.,-,42.3,-,-
CCOC(=O)N1CCC(N2Cc3cccc(C(=O)Nc4ccc(N(CC)CC)cc4C)c3C2=O)CC1,.,43,-,-,-
CC(=O)c1cccc(NS(=O)(=O)c2ccc3c(c2)oc(=O)n3C)c1,208,.,.,.,-
CCOC(=O)c1cc2c(=Cc3ccc(N(C)C)cc3)c3ccccc3n2[n+]1C,.,52,97,56,-
O=C(O)CSCC(=O)N(Cc1ccccc1)c1nc(-c2ccccc2)c(-c2ccccc2)s1,-,-,37,-,-
O=[N+]([O-])c1ccc(O)c(/C=N/Nc2nc3ccccc3[nH]2)c1,.,32,-,-,-
Cc1ccc(C)n1-c1nnc(N2CCC(C(=O)NCCCN3CC(C)CC(C)C3)CC2)s1 (configuration not stated),-,-,-,-,-
COc1cccc(NC(=O)Nc2ccc3c(c2)C(=O)N(C)C[C@H](OC)[C@@H](C)CN(C)[C@@H](C)CO3)c1,.,-,-,79,.
CC(CC(=O)Nc1ccc2c(c1)c(=O)n(C)n2-c1cccs1)c1ccccc1 (configuration not stated),-,-,37,-,-
C[C@@H]1CCCCO[C@H](CN(C)Cc2ccc3c(c2)OCO3)[C@@H](C)CN([C@@H](C)CO)C(=O)c2cc(NS(=O)(=O)c3ccccc3)ccc2O1,-,-,35.5,-,.
Cc1ccc(C2=N/C(=C\c3coc4ccccc4c3=O)C(=O)O2)cc1,.,-,44.1,-,-
C[C@@H]1CCCCO[C@H](CN(C)Cc2ccccc2)[C@@H](C)CN([C@@H](C)CO)C(=O)c2cc(NC(=O)Nc3ccc4c(c3)OCO4)ccc2O1,-,37.0,-,-,.
Cc1nn(CCCC(=O)NCc2ccc(Cl)cc2)c(C)c1[N+](=O)[O-],.,.,.,.,-
COc1cc2c(c(OC)c1OC)-c1c(cc3c(c1O)OCO3)C[C@@H](C)[C@@H](C)C2,-,-,-,-,.
CCNC(=S)N1CCn2c(nc3ccccc32)C1,-,.,.,.,-
C/C(=N\NC(=O)c1ccccc1O)c1cccc(NC(=O)c2ccccc2)c1,-,-,-,-,.
CCNC(=O)[C@@H]1[C@@H](CO)[C@@H]2Cn3c(cccc3=O)[C@@H]2N1C(=O)C1CCCC1,-,-,-,-,.
COc1ccccc1N1CCN(/N=C/C=C/c2ccccc2[N+](=O)[O-])CC1,-,48,-,-,-
Cc1ccc(CN2C(=O)C(C)(C)Oc3ccc(C(=O)N4CCCCC4)cc32)cc1,317.8,.,.,.,-
COc1ccc(N2CCN(Cc3nc4c(c(=O)n(C)c(=O)n4C)n3Cc3cccc(C)c3)CC2)cc1,.,33,-,-,.
Cc1ccc(-c2nc(NCCCO)c3ccccc3n2)cc1,-,-,-,-,-
COc1ccc2c3c(n(C)c2c1)[C@@H](CO)NCC31CCN(Cc2ccccc2F)CC1,.,-,.,.,.
CNC[C@H]1Oc2ccc(NC(=O)NC(C)C)cc2CC(=O)N([C@@H](C)CO)C[C@@H]1C,-,-,-,-,.
C[C@@H]1CN([C@H](C)CO)C(=O)c2c(c3ccccc3n2C)-c2ccccc2CO[C@H]1CN(C)Cc1ccc2c(c1)OCCN2C,-,42.4!,-,-,.
CO[C@H]1CC[C@H]2CCOc3c(C#N)cccc3C(=O)N(C)CCCC(=O)N(C)C[C@@H]1O2,.,-,-,-,.
